In all, about 290,000 compounds went through this assay and about 3,200 (1.1%) were called active. The sample holds actives, similar compounds and a random draw of the others, so the mix is not that of the screen. Values without a mark were called inactive. No stated cut-off is given here; in the data, active means inhibition above about 60%; inactive means the rest.

The target of this assay is Phosphoethanolamine/phosphocholine phosphatase (Homo sapiens) (UniProt Q8TCT1). In words: PubChem AID 1565. The note with it: recombinant PHOSPHO1, absorbance phosphatase assay; at 13.3 µM; hits give high values.
Phosphoethanolamine/phosphocholine phosphatase (Homo sapiens), sequence (Q8TCT1 whole entry, looked up): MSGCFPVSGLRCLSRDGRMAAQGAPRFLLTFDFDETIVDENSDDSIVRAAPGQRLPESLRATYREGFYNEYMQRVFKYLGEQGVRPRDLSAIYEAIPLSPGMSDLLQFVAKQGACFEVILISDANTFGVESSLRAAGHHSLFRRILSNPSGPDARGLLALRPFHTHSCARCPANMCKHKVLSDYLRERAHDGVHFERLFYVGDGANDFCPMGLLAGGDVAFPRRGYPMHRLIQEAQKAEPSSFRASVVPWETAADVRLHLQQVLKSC
One may read the inhibition as the relative decrease from the control value, in per cent. As to `COc1ccc(NC(=O)CSc2nnc(-c3cccs3)n2Cc2ccco2)cc1OC`, the inhibition was 19.4%.
The value for `Cc1[nH]c(C)c(S(=O)(=O)N2CCN(c3cccc(C(F)(F)F)c3)CC2)c1C(=O)N1CCCCC1` was 42.6%; that for `COc1ccc(-c2nnc(SC(=O)N3c4ccccc4Sc4ccccc43)o2)cc1` was 81.1% (active).
Turning to `Cn1c(-c2ccc(F)cc2)cnc1SCC(=O)NNC(=O)Cc1ccccc1`, the inhibition is 10.2%.
As for `CCOc1ccc(-c2n[nH]c(=S)n2/N=C/c2cc3c(cc2[N+](=O)[O-])OCO3)cc1`, the inhibition was 57.5%.
Turning to `CCCSc1nc2sc3c(c2c(=O)n1-c1ccc(OC)cc1)CCN(C)C3`, the inhibition was 31.6%.
On to `Cn1c(Cn2nnc3ccccc32)nnc1SCC(=O)c1ccccc1F`, for which the inhibition is 68.8% (active).
`Cc1cc(C)n2nc(CNS(=O)(=O)c3c(F)c(F)c(F)c(F)c3F)nc2n1`: the inhibition was 64.9% (active).
The value for `Cc1onc(C(=O)NN)c1C(=O)N1CCN(C(c2ccccc2)c2ccccc2)CC1` was -25.8%.
The value for `O=C(c1ccc(S(=O)(=O)N2CCOCC2)cc1)N1CCN(c2ccccc2)CC1` was 7.1%; that for `Cc1cccc(CNS(=O)(=O)c2ccc(-c3cnc(C4CC4)o3)cc2)c1` was 32.9%; that for `CC(C)c1ccc(S(=O)(=O)N2CCN(C(=O)c3ccc(N4CCCC4)c([N+](=O)[O-])c3)CC2)cc1` was 14.7%.
The value for `COc1cc(-c2n[nH]c(=S)n2Cc2ccccc2)cc(OC)c1OC` was -91.1%; that for `O=C(CSc1cccc2cccnc12)N/N=C/c1cccnc1` was -11.2%.
With `COc1cccc(NC(=O)c2nn(C34CC5CC(CC(C5)C3)C4)cc2[N+](=O)[O-])c1`, the inhibition was 6.2%.
The value for `COCCNC(=O)NC(=O)COC(=O)C1(c2ccc(Cl)cc2)CC1` was 62.9% (active); that for `CCOc1ccc(C(C(=O)NCCOC)N(CCOC)C(=O)CCC(=O)Nc2ccccn2)cc1` (stereo not drawn) was 1.5%.
For `CC(=O)Nc1ccc(NC(=O)C2CCCN2S(=O)(=O)c2cccc(C(F)(F)F)c2)cc1` (stereo not drawn), the inhibition was 24%.
With `CC(C)C(=O)NCc1cc(-c2ccc(Cl)cc2)no1`, the inhibition is 32.2%.
The value for `O=C(NNC(=S)Nc1ccc(F)cc1)[C@H]1C[C@@H]1c1ccccc1` was 76.8% (active); that for `CCc1ccc(-c2cc3c(=O)n(CC(=O)NCCCN4CCN(Cc5ccccc5)CC4)nc(C)n3n2)cc1` was 26.1%.
The value for `CCCCNC(=O)CN1C(=O)NC(Cc2ccccc2)(Cc2ccccc2)C1=O` was 35%; that for `O=C(N/N=C/c1cccc(OCc2ccccc2)c1)c1ccc(Br)o1` was 41.4%; that for `CC(=O)c1cc(C#N)c(N2CCCCC2)nc1C` was 1.5%.
Consider `O=C(CSc1nnc(-c2c[nH]c3ccccc23)n1-c1ccc(F)cc1)NCc1ccco1`, for which the inhibition is 9.8%.
The value for `Cc1ccc(OCc2cc(C(=O)N(C)CCn3ccnc3C)no2)cc1C` was 25%; that for `CCn1cc(/C=C(\NC(=O)c2cc(OC)c(OC)c(OC)c2)C(=O)N2CCN(C)CC2)c2ccccc21` was 49.6%.
With `O=C(Nc1ccc(C(=O)O)cc1)/C(=C\c1ccccc1)NC(=O)c1ccc(Br)cc1`, the inhibition is 25%.
Consider `CCn1c(SCC(=O)NCC2CCCO2)nc2cc(S(=O)(=O)N3CCCCC3)ccc21` (stereo not drawn), for which the inhibition was 14.5%.
The value for `O=c1ccc(-c2ccc(S(=O)(=O)Nc3ccccc3)o2)n[nH]1` was 1%.
The value for `O=C(C1CC1)N1N=C(c2ccc(Br)cc2)CC1(O)C(F)(F)F` (stereo not drawn) was 15.6%; that for `S=c1[nH]cc(-c2ccc(Cl)cc2)n1-c1ccccc1` was 69.5% (active); that for `S=c1[nH]nc(-c2cccs2)n1/N=C/c1cccs1` was 56.2%.
Turning to `CCn1c(SCCC(C)C)nnc1-c1c[nH]c2ccccc12`, the inhibition is 0.7%.
Take `Cc1cccc(C)c1OCCN1CCOCC1`: the inhibition was 24.1%.
As to `CC(C)c1ccc(S(=O)(=O)NC2CCCC2)cc1`, the inhibition is 24%.
Consider `COc1cccc(CNC(=O)c2nnn(CC(=O)Nc3cc(C)ccc3C)c2N)c1`, for which the inhibition was 37.5%.
The value for `CCCC(=O)N1CCN(c2nnc(-c3ccc(C)cc3)c3ccccc23)CC1` was 30.8%; that for `NC(=S)c1ccc(C(N)=S)o1` was 95.9% (active).
The value for `O=C(O)c1ccccc1CSc1nc2ccccc2s1` was -3.9%; that for `CC1(C)CCc2nc(SCc3ccccc3)c(C#N)cc2C1` was 15%.
Take `NS(=O)(=O)c1ccc(NC(=O)COC(=O)c2ccc(Cl)nc2)cc1`: the inhibition is 8.4%.
Turning to `C/C(CC(=O)NCc1ccc(Cl)cc1)=N\NC(=O)COc1ccc(C)cc1Br`, the inhibition is 41.6%.
As to `COc1ccc2[nH]c(C(=O)N/N=C/c3cc(OC)c(OC)c(OC)c3)cc2c1`, the inhibition is 9.8%.
For the compound `Cc1cc(C)c(C#N)c(N2CCC(C(N)=O)CC2)n1`, the inhibition was -42.6%.
The value for `c1ccc(Cc2nn3c(Cn4cnc5ccccc54)nnc3s2)cc1` was 45.1%.
Turning to `COc1ccc(CN(C)C(=O)c2cc(-c3ccc(C)cc3C)nc3ccccc23)c(OC)c1OC`, the inhibition was 31.9%.
Regarding `O=C(CC(c1ccccc1)c1ccccc1)NCC(O)c1ccc([N+](=O)[O-])cc1` (stereo not drawn), the inhibition was 12%.
The value for `CSCCC(NC(=O)COc1ccccc1)C(=O)OCC(=O)c1cc2ccccc2o1` (stereo not drawn) was 0.2%; that for `Cc1cc2ccccc2n2c(SCC(=O)N3CCN(C(=O)c4ccco4)CC3)nnc12` was 3.7%; that for `N#Cc1ccccc1-n1c(N)c(C(=O)N2CCCC2)sc1=S` was -13.6%.
Regarding `O=C(CSc1nc2ccc(Nc3nc(N4CCOCC4)nc(N4CCOCC4)n3)cc2s1)NCc1ccco1`, the inhibition was 16.2%.
As to `CCn1c(COc2ccccc2)nnc1SCC(=O)NCc1ccco1`, the inhibition was 19.2%.
The value for `N#Cc1c(N2CCCCC2)nc(N)c2c(N)nc(SCC(=O)O)cc12` was 60.8% (active).
`CCC(C)Sc1nnc(-c2c[nH]c3ccccc23)n1CCOC` (stereo not drawn): the inhibition was 61.5% (active).
The value for `Cc1nnc(SCC(N)=O)n1CC1CCCO1` (stereo not drawn) was 14.5%; that for `COc1cc2[nH]c(=S)n(CCN3CCCCC3C)c(=O)c2cc1OC` (stereo not drawn) was 24.2%.
The value for `CCOc1ccc(OCCSc2nc3ccccc3n2CC(=O)O)cc1` was 13.8%; that for `Clc1cccc(CN2COc3c(cc(Cl)c4cccnc34)C2)c1` was -4%; that for `Clc1cccc(N=C2NN=C(c3ccc4c(c3)OCCO4)CS2)c1` was 78% (active).
On to `Cc1nonc1NC(=O)c1oc2ccccc2c1C`, for which the inhibition was 24%.
In the case of `COc1cc2[nH]c(=S)n(Cc3ccc(F)cc3)c(=O)c2cc1OC`, the inhibition is -42.1%.
The value for `COCc1cc(=O)oc2cc(NS(=O)(=O)c3ccc(C)cc3)ccc12` was 22.5%; that for `Oc1c(C(c2cccs2)N2CCN(c3ccc(F)cc3)CC2)sc2ncnn12` (stereo not drawn) was 19.3%.
On to `Cn1c(SCC(=O)N2CCCC2)nnc1-c1cccs1`, for which the inhibition is 67.9% (active).
`Cc1ccc(-c2n[nH]c(=S)n2/N=C/c2cc3c(cc2[N+](=O)[O-])OCO3)cc1`: the inhibition is 99.7% (active).
The value for `COc1ccc2cc(C(=O)C3CCCN(C(=O)c4sc(C)nc4C)C3)ccc2c1` (stereo not drawn) was 22.6%; that for `COc1ccc(NC(=O)C2CCC(CNS(=O)(=O)c3csc(C(N)=O)c3)CC2)cc1OC` (stereo not drawn) was 48.8%.
Consider `C/C(=N\Nc1cccc(C(=O)O)c1)c1ccc2c(c1)Nc1ccccc1S2`, for which the inhibition was 81.3% (active).
Regarding `COc1ccc(C(=O)CSc2nnc(-c3ccco3)o2)cc1`, the inhibition is 36.7%.
The value for `COc1ccccc1N1CC(C(=O)Nc2nnc(SCC(=O)NC(C)C)s2)CC1=O` (stereo not drawn) was -84.3%.
Turning to `CC1(C)Oc2ccc3ccc(=O)oc3c2/C(=C/NCCO)C1=O`, the inhibition is 87% (active).
Turning to `CC(=O)N[C@@H](C)C(=O)N1CCC(n2nccc2NC(=O)CCCc2ccccc2)CC1`, the inhibition is 61.6% (active).
For `CC(=O)Nc1ccc(NC(=O)c2sc3nc4c(c(-c5ccc(C)cc5)c3c2N)CCC4)cc1`, the inhibition is 14.1%.
The value for `O=C(CSc1nc(Nc2ccccc2)nc(N2CCOCC2)n1)Nc1cc(Cl)ccc1O` was 61% (active); that for `COc1ccc(CCNS(=O)(=O)c2ccc(F)cc2)cc1OC` was -6.8%; that for `Cc1ccccc1CCNC(=O)C1CCC(=O)N(Cc2ccc(Cl)cc2)C1` (stereo not drawn) was 27%.
The value for `S=c1[nH]nc(CSCc2ccc(Cl)cc2Cl)n1-c1ccccc1` was 34.7%; that for `CCOc1ccc(CN2CCC(n3nccc3NC(=O)C3CC3)CC2)cc1CO` was 12.7%; that for `CCOc1ccc(NC(=O)CCC(=O)NNC(=O)NC2CCCCC2)cc1` was -0.6%.
As for `CCCc1cc(-c2n[nH]c(=S)n2Cc2ccccc2)cs1`, the inhibition was 82.7% (active).
Take `S=c1[nH]nc2c3c4c(sc3ncn12)CCCC4`: the inhibition was 106% (active).
The value for `COc1cccc2cc(C(=O)NCc3ccc(C)cc3)c(=N)oc12` was 37.7%; that for `Cc1cc(S(=O)(=O)NCc2ccccn2)c(Cl)cc1Cl` was 29.5%; that for `CCCCNC(=O)CSc1nc2ccc(NC(=O)CSc3nnc(N)s3)cc2s1` was -25.6%.
The value for `CCc1ccc(N(C(=O)c2csnn2)C(C(=O)NC2CCCCC2)c2ccncc2)cc1` (stereo not drawn) was 41.6%; that for `Cc1c(Cl)cccc1NC(=O)CCC(=O)N/N=C/c1ccco1` was 32.7%.
The value for `O=S(=O)(NC(=S)Nc1ccccc1)c1ccc(F)cc1` was -122%.
Turning to `c1ccc(CN2CCC(N=C3NN=C(c4ccc5c(c4)OCCO5)CS3)CC2)cc1`, the inhibition was 12.7%.
The value for `CCOc1ccc(OCc2cccc(C(=O)N(CC)CC)c2)cc1` was -26.2%; that for `O=C(CC1SC(=Nc2ccccc2F)N(CCN2CCOCC2)C1=O)Nc1ccc(F)cc1F` (stereo not drawn) was 64.7% (active).
Regarding `CC1CCC(NC(=O)CN(C)S(=O)(=O)c2ccc3c(c2)c(=O)n(C)c(=O)n3C)CC1` (stereo not drawn), the inhibition was 58.3%.
Consider `CC1(C)NC(=O)N(CC(=O)Nc2cc(C(F)(F)F)cc(C(F)(F)F)c2)C1=O`, for which the inhibition is 24%.
